Screening results: PubChem BioAssay, National Center for Advancing Translational Sciences (NCATS)
VACV mCherry inh: qHTS for Stage-Specific Inhibitors of Vaccinia Orthopoxvirus: mCherry Reporter Primary qHTS | Vaccinia virus mCherry reporter infection, fluorescence | actives 0.63% (n = 310,000) | Potency, µM (series often up to 36.5 µM), for the others: top-dose activity change, negative = inhibition, actives largely listed as inhibitors | AID 720579, 2013; calls by dose curve; tested in A549 cells; further: potency means the concentration at half of the fitted maximal effect; on the % scale 0 is the no-effect control and ±100 the full control effect; nearly all actives have a fitted effect of over 35% in size
VACV Venus inh: qHTS for Stage-Specific Inhibitors of Vaccinia Orthopoxvirus: Venus Reporter Primary qHTS; Vaccinia virus Venus reporter expression, fluorescence; Potency, µM (top dose mostly 36.5 µM), for inactives: at the top dose activity change, negative = inhibition, usual class: inhibitors; actives 0.46% (n = 330,000); calls by dose curve; tested in A549 cells; further: potency means the concentration at half of the fitted maximal effect; on the % scale 0 is the no-effect control and ±100 the full control effect; nearly all actives have a fitted effect of over 30% in size
FMDV antiviral: High Throughput Screening for Foot and Mouth Disease Virus Antivirals | FMDV antiviral cell-based qHTS | Potency, µM (series often up to 57.9 µM), for inactives: at the top dose activity change, negative = inhibition, most hits filed as inhibitors | AID 1159524, 2015 | actives 1.2% (n = 410,000); calls by dose curve; tested in HEK293T cells; further: read-out not given here; potency means the concentration at half of the fitted maximal effect; on the % scale 0 is the no-effect control and ±100 the full control effect; nearly all actives have a fitted effect of over 45% in size
HCMV inh: qHTS Assay for inhibitors of the human cytomegalovirus (HCMV). HFF cells, HCMV-luciferase reporter, 72 h; active compounds read low. activity change, negative = inhibition, % at 57.5 µM. actives 4.5% (n = 410,000). AID 1259415, 2018; in the data active means activity change below about -60%; inconclusive means no clear call, values can overlap the other calls; inactive means above about -39%; further: on the % scale 0 is the no-effect control and ±100 the full control effect
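Two-dose cell screen: HFF monolayers treated with compounds and infected with luciferase-expressing HCMV at 1 PFU/cell, 72 h at 37C, then lysed for luciferase measurement.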
Sm TGR block: qHTS Assay for the Inhibitors of Schistosoma Mansoni Peroxiredoxins. actives 3% (n = 360,000). purified TGR, DTNB reduction, TNB absorbance 405 nm. Potency, µM (titrated, usually from 114 µM), for the others: top-dose activity change, negative = inhibition, usual class: inhibitors. Schistosoma mansoni thioredoxin glutathione reductase (TGR), Q962Y6; further: potency means the concentration at half of the fitted maximal effect; on the % scale 0 is the no-effect control and ±100 the full control effect; nearly all actives have a fitted effect of over 60% in size
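First, TGR (20 nM dispensed) and NADPH were mixed with compound. Second, a 15 min room-temperature incubation followed. Third, further NADPH and then DTNB were added to start the reaction. Finally, TNB absorbance was monitored kinetically.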
HCV inhibitor: qHTS Assay for Inhibitors of Hepatitis C Virus (HCV). Huh7.5.1 HCVcc-Cre infection, luciferase reporter, 44 h. Potency, µM (doses to about 41.8 µM), for inactives: at the highest dose activity change, negative = inhibition, hits mostly inhibitors. actives 3.4% (n = 340,000); further: potency means the concentration at half of the fitted maximal effect; on the % scale 0 is the no-effect control and ±100 the full control effect
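Reporter virus HCVcc-Cre (~0.5 moi) infects cells exposed to compound; seeding density 1,000 cells/well with 4 h settling beforehand. Luminescence, 15 sec read, taken 44 h post-infection following a 15 min RT substrate incubation.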
HCV inh confirm: qHTS Assay for Inhibitors of Hepatitis C Virus (HCV): Confirmation Assay for Cherry-picked Compounds. shares compounds with HCV inhibitor. HCVcc-Cre infectious virus cell assay, luciferase, inhibition. Potency, µM (top dose mostly 41.8 µM), for inactives: at the highest dose activity, negative = inhibition, usual class: inhibitors. actives 78% (n = 640); further: potency means the concentration at half of the fitted maximal effect; nearly all actives have a fitted effect of over 80% in size
HCV host tox: qHTS Assay for Inhibitors of Hepatitis C Virus (HCV): Cytotoxicity Counterscreen for Cherry-picked Compounds | shares compounds with HCV inhibitor | HCV host cell line cytotoxicity counterscreen | Potency, µM (doses to about 41.8 µM), for the others: at the highest dose activity change, negative = cytotoxicity, actives largely listed as inhibitors | actives 22% (n = 640) | AID 720576, 2013;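 further: potency means the concentration at half of the fitted maximal effect; 44 h compound exposure; on the % scale 0 is the no-effect control and ±100 the full control effect; nearly all actives have a fitted effect of over 55% in size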
* marks the source's active call; other numbers are inactive results; i = inactive; ? = inconclusive; nt = not tested or not shown; [ ] = dose if it differs, or a comment. This is a sample that favours compounds with a hit; in the whole collection about 9.3% have one here. Unless noted, the call rests on the fitted dose curve; in most records, active means well fitted curve in the direction sought with a large enough effect; inconclusive means small, poorly fitted or top-dose-only effect, or another doubt; inactive means no such curve, though single readings can be large; an effect the other way counts as inactive or inconclusive.

SMILES	VACV mCherry inh	VACV Venus inh	FMDV antiviral	HCMV inh	Sm TGR block	HCV inhibitor	HCV inh confirm	HCV host tox
COC(=O)C1(Cc2cc(-c3cccnc3)no2)CCN(C(=O)OC(C)(C)C)CC1	-9%	-10%	-24%	-22	2%	-8%	nt	nt
COc1ccc(Cl)cc1NC(=O)c1ccoc1C	nt	?	-8%	26	-9%	5.6µM*	14µM*	8%
COc1ccc(CNC(=O)C2CCCN2C(=O)NC2CCCCC2)cc1 (stereo not drawn)	nt	nt	5%	20	0%[11.4 µM]	4%	nt	nt
Cc1ccc2[nH]c3c(=O)n(Cc4ccncc4)cnc3c2c1	0%	-12%	4%	27	-1%	15%	nt	nt
Cc1noc(C)c1COC(=O)c1ccc(F)c(S(=O)(=O)N2CCCCC2)c1	nt	nt	0%	-2	0%	?	28µM*	-36%
Cc1ccc2[nH]c3c(NCCN4CCOCC4)ncnc3c2c1	-26%	-26%	60%	-23	-17%	-25%	nt	nt
COc1cccc(C(=O)Oc2c(CN3CCOCC3)cc(Cl)c3cccnc23)c1	nt	nt	?	-78*	-13%	4.5µM*	?	?
CCN(CC)C(=O)[C@H]1CC(CC(=O)NCCCN(C)C)C(=O)N2CCc3c([nH]c4ccc(OC)cc34)[C@]12C (stereo partly drawn)	i	-9%	-14%	-3	nt	32%	nt	nt
CNc1ccc2nc3ccccc3[n+](C)c2c1	137%	367%	-17%	-101*	6.3µM*	3.2µM*	13µM*	14µM*
COC(=O)c1ccc(NC(=O)C(OC)c2ccccc2)cc1 (stereo not drawn)	-15%	-12%	17%	-13	nt	3%	nt	nt
COc1ccc(CCC(C)NC(=O)Cc2ccc(OC)c(OC)c2)c(OC)c1 (stereo not drawn)	nt	nt	?	9	-9%	7.1µM*	11µM*	?
S=C(NN=C1CCCCCC1)Nc1ccc(Cl)cc1	i	-3%	nt	-34	-1%	6%	nt	nt
COc1cc(OC)cc(C(=O)Nc2nc(-c3ccccc3)c(-c3ccccc3)o2)c1	nt	nt	-25%	?	-10%	7.1µM*	13µM*	9%
Cc1sc2nc(SCC(=O)c3cccs3)n(Cc3ccco3)c(=O)c2c1C	nt	nt	-11%	-6	?	2%	?	2.8µM*
O=C1OCCN1C(=O)[C@H]1[C@H](c2ccc([N+](=O)[O-])cc2)C(c2ccc(F)cc2)=NN1c1ccc(Br)cc1	-19%	-4%	-19%	15	nt	-56%	?	26%
O=C(OCN1C(=O)c2ccccc2C1=O)C1CCCCC1	-30%[1.46 µM]	-8%	14%	-29	-16%	13%	nt	nt
CC(C)(C)OC(=O)N1CCC(c2c(C(=O)NCc3ccco3)cnn2-c2ccc(F)cc2)CC1	-7%	-13%	-19%	-4	-26%	nt	nt	nt
CC(=O)N1CCN(Cc2nc3cc(NC(=O)c4ccc(Cl)cc4)ccc3n2C)CC1	-7%	-22%	?	-80*	0%	3.5µM*	14µM*	22µM*
COc1ccc(C2CC(c3cccs3)=Nc3ccccc3S2)cc1 (stereo not drawn)	nt	nt	20%	-37	0%	?	?	16%
COc1cc(/C=C/C(=O)Nc2cccc(S(=O)(=O)N3CCOCC3)c2)ccc1OCC#N	nt	nt	?	-24	-4%	?	2.8µM*	20%
Cc1cccc2cc(C#N)c(NCCCNS(=O)(=O)c3ccc(Cl)cc3)nc12	nt	nt	?	-67*	6%	8.9µM*	14µM*	?
CC(C)=CCC/C(C)=C/CNC(=O)C[C@H]1C[C@H](C(=O)N2CCCCC2)[C@@]2(C)c3[nH]c4cc(CCC(=O)N(C)C)ccc4c3CCN2C1=O	-21%	?	0%	nt	nt	7.9µM*	25µM*	?
C#CC[N+]1(C)[C@@H]2CC[C@H]1CC(OC(=O)C(CO)c1ccccc1)C2 (stereo partly drawn)	i	-13%	-6%	-14	-1%	2%	nt	nt
CN1CCN(c2ccc([N+](=O)[O-])c3no[n+]([O-])c23)CC1	?	?	5µM*	-98*	45µM*	2.2µM*	22µM*	22µM*
Cc1cc2[nH]c3c(c[n+](C)c4ccccc34)c2cc1C	nt	nt	-5%	-98*	4%	5µM*	16µM*	?
SMILES	VACV mCherry inh	VACV Venus inh	FMDV antiviral	HCMV inh	Sm TGR block	HCV inhibitor	HCV inh confirm	HCV host tox
Cc1cccc(N/C(N)=N/c2nc(C)cc(C)n2)c1	?	-19%	-19%	29	2%	?	nt	nt
Cc1ccc(Cn2c(SCC(=O)NCc3ccco3)nc3ccsc3c2=O)cc1	nt	nt	-9%	5	-30%	4.5µM*	11µM*	16%
CCCCNC(=O)CSc1nc2cc3c(cc2c(=O)n1Cc1ccco1)OCO3	-1%	5%	?	-61*	-15%	?	14µM*	-3%
Cc1ccc(C2=NN3C(=O)c4ccccc4C3C2)cc1 (stereo not drawn)	nt	nt	93%	55	9%	-12%	nt	nt
CC(C)Sc1nc2c(c(=O)[nH]c(=O)n2C)n1Cc1ccccc1	-24%	-6%	-23%	19	-14%	?	-26%	14%
COC(=O)C1=C(C(=O)OC)SC2(S1)C(C(=O)OC)=C(C(=O)OC)Sc1c2ssc1=O	7.1µM*	7.1µM*	32µM*	-77*	nt	?	10µM*	7.9µM*
COC(=O)c1cc2oc3ccccc3c2n1Cc1c(C)cc(C)cc1C	-14%	-13%	-18%	25	0%	nt	nt	nt
O=C(CNc1ccc(Br)cc1)NNC1=NCCC1	-15%	-5%	-15%	17	0%	?	nt	nt
COC(=O)C1=C(c2ccc(OC)c(OC)c2)C[C@@H]2CC[C@H]1N2C(=O)NCCOc1ccccc1	-16%	-15%	-8%	-21	7%	-14%	nt	nt
COc1ccc(S(=O)(=O)Nc2ncccn2)cc1	i	-10%	10%	26	9%	15%	nt	nt
NC(=O)c1ncn([C@@H]2O[C@H](CNCc3ccc(-c4cc(C(F)(F)F)ccc4Cl)o3)[C@@H](O)[C@H]2O)n1	i	0%	-17%	3	nt	3.2µM*	-17%	0.025µM*
Oc1ccc(C[C@H]2CNC(=S)N2CC2CCCN2C[C@H](Cc2ccc(O)cc2)N2C[C@H](Cc3ccccc3)N(CC3CCCCC3)C2=S)cc1 (stereo partly drawn)	-30%	?	-28%	?	nt	2.5µM*	8.9µM*	-19%
